Measurements published in article PMC4336329 (PLoS ONE, 2015).
Out of some 310,000 compounds screened, about 14,000 (4.5%) showed an effect of 50% or more. The effect is printed as a negative number. Many of the other results were omitted from the sample, so strong results are more common in it than they were.

Each compound was assayed against human ether-à-go-go-related gene (hERG) potassium channel (human, UniProt Q12809) (assay: primary screen, population patch clamp on CHO cells stably expressing hERG; higher = less effect of the substance).
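Further: peak tail current of the secondary pulse compared with the same well before compound.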

Chain of human ether-à-go-go-related gene (hERG) potassium channel (Q12809 whole entry, looked up): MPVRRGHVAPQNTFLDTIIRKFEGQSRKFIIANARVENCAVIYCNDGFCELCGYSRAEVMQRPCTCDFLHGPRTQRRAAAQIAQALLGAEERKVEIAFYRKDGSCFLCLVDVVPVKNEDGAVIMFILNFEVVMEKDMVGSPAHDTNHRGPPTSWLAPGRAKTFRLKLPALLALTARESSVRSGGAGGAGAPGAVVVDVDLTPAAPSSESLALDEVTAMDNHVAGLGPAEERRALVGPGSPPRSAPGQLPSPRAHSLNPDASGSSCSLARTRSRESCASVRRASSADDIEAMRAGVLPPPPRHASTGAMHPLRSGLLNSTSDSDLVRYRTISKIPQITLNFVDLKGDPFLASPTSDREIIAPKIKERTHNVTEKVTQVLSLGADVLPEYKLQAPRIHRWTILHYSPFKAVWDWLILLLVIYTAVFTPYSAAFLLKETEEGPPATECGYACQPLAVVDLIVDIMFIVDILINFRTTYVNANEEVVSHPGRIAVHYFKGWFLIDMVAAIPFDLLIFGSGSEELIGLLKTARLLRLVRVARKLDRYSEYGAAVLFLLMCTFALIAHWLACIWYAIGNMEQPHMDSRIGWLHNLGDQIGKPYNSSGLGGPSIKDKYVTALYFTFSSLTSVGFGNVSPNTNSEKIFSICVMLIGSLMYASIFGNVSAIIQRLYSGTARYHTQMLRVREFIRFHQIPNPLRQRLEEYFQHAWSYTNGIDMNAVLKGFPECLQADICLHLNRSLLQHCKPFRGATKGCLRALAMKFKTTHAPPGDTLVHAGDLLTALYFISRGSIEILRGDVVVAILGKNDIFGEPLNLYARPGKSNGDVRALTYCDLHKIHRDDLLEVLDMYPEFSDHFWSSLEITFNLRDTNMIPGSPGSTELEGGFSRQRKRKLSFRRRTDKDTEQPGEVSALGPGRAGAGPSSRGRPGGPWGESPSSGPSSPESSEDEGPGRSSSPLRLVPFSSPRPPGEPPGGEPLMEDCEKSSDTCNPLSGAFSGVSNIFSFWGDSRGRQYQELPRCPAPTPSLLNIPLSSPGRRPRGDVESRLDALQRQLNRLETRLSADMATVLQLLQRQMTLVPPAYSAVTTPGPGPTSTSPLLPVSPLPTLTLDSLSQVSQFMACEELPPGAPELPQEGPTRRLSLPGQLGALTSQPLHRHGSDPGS

| SMILES | hERG current change (%, negative = inhibition) at 10uM [%] |
| --- | --- |
| O=C(O)CCCC(=O)Nc1ccc(N=Nc2ccccc2)cc1 | 14.5 |
| CCOc1ccc(N2CC(O)(c3ccc(F)cc3)[N+]3=C2CCCC3)cc1.[Br-] (stereo not drawn) | -71.6 |
| COC(=O)c1c(NC(=O)CSc2nnc(-c3cccnc3)n2Cc2ccco2)sc(C)c1C | -59.3 |
| CC1(C)Cc2c(C#N)c(N3CCOCC3)nc(-c3ccccc3)c2CO1 | -12.1 |
| COc1ccc(CN(C)C(=O)c2oc3ccccc3c2CSC)cc1F | 14.4 |
| COc1cc2c(cc1C1NC(=S)NC(C)=C1C(N)=O)CCCC2 (stereo not drawn) | 9.6 |
| Cc1ccc(N(CCCCN2C(=O)c3ccccc3C2=O)C(=O)c2ccc(Cl)s2)cc1 | 2.79 |
| CC#CCCCC(=O)Nc1ccc(C(=O)O)cc1 | 1.36 |
| O=C(Nc1ccc(F)cc1F)N1CCCN(CCOc2ccccc2)CC1 | -45.2 |
| c1ccc(CN2CCN(Cc3ccc4ccccc4c3)CC2)cc1 | 5.24 |
| Cc1ccc(/C=C/c2nc3ccccc3s2)s1 | 3.83 |
| CC(C)CC(=O)Nc1nc2c(c(=O)[nH]1)CCCC2 | 17.9 |
| CCOC(=O)N1CCC(NC(=O)CN(c2ccc(C(C)C)cc2)S(=O)(=O)c2c(C)nn(C)c2C)CC1 | -10.3 |
| O=C(COc1ccccc1)NNc1nc2c(F)cc(F)cc2s1 | -62.6 |
| Cn1c(=O)n(Cc2ccc(F)cc2)c(=O)c2c1nc1n2CCN1Cc1ccco1 | -55.4 |
| CCN(Cc1ccccc1)S(=O)(=O)c1ccc(C(=O)N(CCCN(C)C)c2nc3c(C)c(C)ccc3s2)cc1.Cl | -3.58 |
| C=CCN(CC=C)c1nc2ccccc2nc1C(C#N)C(=O)OCCOC (stereo not drawn) | -29.8 |
| CN1CCCN(C(=O)c2cc(-c3cccc4ccccc34)nc3ccccc23)CC1.Cl | -59.4 |
| CCOC(=O)N1CCC(N2Cc3cccc(C(=O)N4CCN(c5cccc(Cl)c5)CC4)c3C2=O)CC1 | -63.7 |
| COc1ccccc1NC(=O)CON=C(N)CC(=O)NC1CCCCC1 | -1.99 |
| CCOc1ccc(CN2CCN(Cc3cccn3-c3cccnc3)CC2CCO)cc1 (stereo not drawn) | -84.1 |
| CC1CCCCN1C/C=C/c1ccccc1[N+](=O)[O-] (stereo not drawn) | -39 |
| COc1ccccc1C(=O)Nc1nc(N)n(-c2ccccc2)n1 | 13.8 |

| SMILES | hERG current change (%, negative = inhibition) at 10uM [%] |
| --- | --- |
| CNC(=O)CSc1nnc(-c2ccco2)n1-c1cc(C)ccc1C | -2.95 |
| OC1(C(F)(F)F)CC(c2ccc3ccccc3c2)=NO1 (stereo not drawn) | 4.45 |
| Cc1ccc(-n2cc(CN3CCN(Cc4nccn4C)CC3)c(-c3cccc(C)c3)n2)cc1 | -62.7 |
| COc1ccc(N2CCN(C(=O)CCc3ccc(S(=O)(=O)NCC(C)C)cc3)CC2)cc1 | -57.1 |
| CCNc1nc(NC(C)C)nc(Nn2cnnc2)n1 | 9.05 |
| CC(=O)c1ccc(N2CCN(C(=O)c3cc4c(-c5ccccc5F)nn(C)c4s3)CC2)cc1 | -20.7 |
| C=CCNc1nc(Nc2ccc([N+](=O)[O-])cc2)nc(OC)n1 | -14.1 |
| NCc1cccc(-n2cccn2)c1.O=C(O)CC(=O)O | -8.09 |
| Cc1ccccc1C(=O)NCC(c1ccco1)N1CCc2ccccc21 (stereo not drawn) | -55.7 |
| CN1CCN(C(=O)CCc2ncc(C(F)(F)F)cc2Cl)CC1 | 11.7 |
| NC(=O)c1cccnc1Nc1ccccc1F | 0.0995 |
| O=C(COc1ccc(F)cc1)NCC1(N2CCOCC2)CCCCC1 | -27.9 |
| CN(C)c1ccc(/C=C(\C#N)c2ccccn2)cc1 | -6.97 |
| CCOc1ccc(-n2c(=O)[nH]cc(C(=O)N3CCCc4ccccc43)c2=O)cc1 | -9.75 |
| CC(=O)N1CCC(C(=O)NC2CC(C)(C)Cc3c2cnn3-c2ccc(F)cc2)CC1 (stereo not drawn) | -25.3 |
| Cc1cc(NC(=O)c2ccc(Cl)cc2)ccc1NC(=O)c1ccccc1Cl | 9.97 |
| COc1cc(/C=N/NS(=O)(=O)c2ccc(Br)cc2)ccc1O | 1.58 |
| O=C(Cc1csc(NC(=O)c2ccc(F)cc2)n1)NO | -3.56 |
| NC(=O)c1ccsc1NC(=O)COC(=O)C1=NNC(=O)CC1 | 8.28 |
| CCSC1=C(C#N)C(c2cccc(O)c2)CC(=O)N1 (stereo not drawn) | 2.7 |
| Cc1cc(=O)n2nc(N3CCC(C(=O)NC(C)c4ccccc4)CC3)sc2n1 (stereo not drawn) | 5.85 |
| CCN(CC(=O)Nc1ccccc1C(F)(F)F)C(=O)CCc1nc2ccccc2c(=O)[nH]1 | 12.5 |
| CCN(CC)c1ccc(C(=O)N2CCN(Cc3ccccc3)CC2)cc1 | -37.8 |

| SMILES | hERG current change (%, negative = inhibition) at 10uM [%] |
| --- | --- |
| CCOC(=O)C1(Cc2ccccc2C(F)(F)F)CCN(C(C)CSC)CC1 (stereo not drawn) | -48.2 |
| CC(C)(C)c1nnc(NC(=O)CCS(=O)(=O)c2ccccc2)s1 | 5.03 |
| COc1ccc(-c2c3c(=O)n(C)c(=O)n(C)c3cn2Cc2cccnc2)cc1 | 4.55 |
| CC(C)n1nc(C(=O)Nc2ccc3c(c2)OCO3)c2ccccc2c1=O | 11 |
| COc1ccc(-n2nnnc2SCC(=O)Nc2cc(OC)c([N+](=O)[O-])cc2C)cc1 | 42.4 |
| CC(=O)Nc1ccc(S(=O)(=O)N2CCN(C(=O)C3COc4ccccc4O3)CC2)cc1 (stereo not drawn) | -7.33 |
| Cn1c(=O)[nH]c(=O)c2c1ncn2CCCc1ccccc1 | 1.26 |
| O=S(=O)(c1cccs1)N1CCN(CC(O)COC2CCCc3ccccc32)CC1 (stereo not drawn) | -25.1 |
| Cc1ccccc1N1CCN(C2CCCN(C(=O)c3csc(C(C)C)n3)C2)CC1 (stereo not drawn) | -43 |
| CCCCOC(=O)C1=C(C)NC(=O)NC1c1ccccc1 (stereo not drawn) | 6.12 |
| CCOc1ccc(-c2c(C)n([O-])c3c([n+]2=O)CCCCC3)cc1 | 17.4 |
| COc1ccc(OC)c(-n2c(CN3CCC(C(N)=O)CC3)nc3ccccc3c2=O)c1 | -0.126 |
| Cc1ccc(S(=O)(=O)N(C)C)cc1NC(=O)COC(=O)C1CCCC1 | 3.16 |
| COc1ccc(N2CCN(C(=O)C(=O)c3c(C)[nH]c4ccccc34)CC2)cc1 | -14.1 |
| CC(C)C[C@H]1CN=C(Nc2ccccc2)N1CC1CCCCC1 | -45.7 |
| C=CC[C@]12C[C@@H](OC)C(=O)C=C1O[C@@H](c1ccc(OC)c(OC)c1)[C@H]2C | 14.5 |
| CC1CCN(CCCNC(=O)c2cc3c(Cl)nc4ccccc4c3s2)CC1 | -66.2 |
| Nc1ccccc1-[n+]1c(-c2ccccc2)cc(-c2ccccc2)cc1-c1ccccc1.[O-][Cl+3]([O-])([O-])[O-] | -50.9 |
| CC(=O)Nc1ccc(S(=O)(=O)N2CCC(C(=O)c3ccc(F)cc3)CC2)cc1 | -34.6 |
| CC(C)C(=O)Nc1ccc2c(c1)nc(CCN1CCN(c3ccccn3)CC1)n2C | -18.2 |
| CCn1c(SCC(=O)NCc2ccc3c(c2)OCO3)nnc1-c1ccncc1 | 13 |
| COc1ccc(S(=O)(=O)Nc2ccc(S(=O)(=O)NCC3CCCO3)cc2)cc1 (stereo not drawn) | 6.4 |
| CCOC(=O)Cc1csc(NC(=O)c2ccco2)n1 | 0.229 |

| SMILES | hERG current change (%, negative = inhibition) at 10uM [%] |
| --- | --- |
| COC1CCN(C(=O)CC2C(=O)NCCN2CC(C)(C)C)CC1 (stereo not drawn) | 18.5 |
| CCCCCCCCCCOC(=O)Cn1c(COc2ccc(OC)cc2)[n+](C)c2ccccc21.[Cl-] | -83.3 |
| N=c1c(C(=O)NC2CCCC2)cc2c(=O)n3ccccc3nc2n1Cc1ccccc1 | -78.6 |
| COc1ccc2[n-]c(S(=O)Cc3ncc(C)c(OC)c3C)nc2c1.COc1ccc2[n-]c(S(=O)Cc3ncc(C)c(OC)c3C)nc2c1.[Mg+2] (stereo not drawn) [49665950] | 16.3 |
| COc1ccc(C(=O)NCCCSc2ccccc2)cc1F | 8.32 |
| CC1=C(C#N)C(NC(=O)C(C)(C)C)(C(F)(F)F)C(=O)N1 (stereo not drawn) | 1.3 |
| Nc1c(Cl)cc(C(=O)c2c3ccc([N+](=O)[O-])cc3[n+]([O-])n2CCC[NH3+])cc1Cl.O=C([O-])C(F)(F)F | -43.5 |
| O=C(CN1C(=O)CC(c2ccco2)Sc2ccccc21)Nc1ccccc1F (stereo not drawn) | -39.3 |
| CCOC(=O)C1=NN(c2ccc(F)cc2)C2=NC(C)=C(C(=O)OC)C(c3cccs3)N12 (stereo not drawn) | -2.17 |
| CCSc1ccc2nnc(-c3ccc(F)cc3)n2n1 | -55.6 |
| COc1ccc(CC(=O)NC(C)c2nnc(SCCOc3ccc(OC)cc3)n2C)cc1 (stereo not drawn) | -11.2 |
| Cc1ccc(S(=O)(=O)NCc2cccnc2)cc1C(=O)N1CCCC1 | 20.3 |
| CCOC(=O)c1cnc2cc(C)nn2c1-c1ccccc1 | 3.92 |
| CCn1c(SCC(=O)N2CCCCC2C)nc2ccsc2c1=O (stereo not drawn) | -11.5 |
| COC(=O)C1=CN(CCCN2CCCC2=O)C=C(C(=O)OC)C1c1ccccc1C(F)(F)F | -57.1 |
| COc1ccc(S(=O)(=O)N2CCCC2C(=O)Nc2nc3c(s2)CCCC3)cc1 (stereo not drawn) | -14 |
| CN1C(=O)C(=Cc2ccc(N3CCCCCC3)o2)C(=O)N(C)C1=S | 6.46 |
| C=CCN(C(=O)CCC(=O)Nc1cc(C)on1)C(C(=O)NC1CCCC1)c1ccc(C)cc1 (stereo not drawn) | 0.416 |
| CN(C)CCN(C(=O)c1ccc2ccccc2c1)c1nc2ccc(F)cc2s1.Cl | 11.1 |
| Cc1ccccc1C(=O)N1CCN(CCNC(=O)C(=O)Nc2ccc(Br)cc2)CC1 | -68.8 |
| CCN(CC(=O)NC(=O)NCc1ccccc1)Cc1nc2ccccc2c(=O)[nH]1 | -12.9 |
